# High-throughput results as filed in PubChem.
# In the library only some 12% were active in any assay of this set; here they are far more common.
# G9a inh = G9a (human) methyltransferase inhibition; 350,000 compounds, 8.8% hits; AID 504332; Potency, µM (top dose mostly 102 µM), for inactives: at the highest dose activity, negative = inhibition, most hits filed as inhibitors; G9a H3K9 monomethylation, AlphaScreen, 2 h; also: % is scaled to controls: 0 for no effect and ±100 for the full control effect; nearly all actives have a fitted effect of over 75% in size
#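 AlphaScreen detection with an anti-monomethyl H3K9 antibody quantified product after a 2 h room-temperature reaction containing 500 nM biotinylated H3K9 peptide, 20 µM SAM and 20 nM enzyme, which had been preincubated 15 min with compound.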
# Sfp PPTase inh = Sfp phosphopantetheinyl transferase inhibition. Q9F4F7. Biochemical Sfp PPTase activity, qHTS. Potency, µM, for the others: largest response in the series, negative = inhibition, hits mostly inhibitors. 310,000 compounds, 3.5% hits. AID 1490;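 also: the enzyme is Sfp with the accession as filed and its product quenches rhodamine fluorescence; 0% = enzyme reaction without inhibitor and -100% = no enzyme wells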
#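 Fluorescence-quenching assay: 15 nM Sfp-PPTase preincubated 15 min at room temperature with compound, then 5 uM rhodamine-CoA and 12.5 uM BHQ-2-labelled YbbR peptide added. Fluorescence (ex 525/em 598 nm) read at start and after 30 min; difference gives rate.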
# BAZ2B block = blocks human BAZ2B. AlphaScreen BAZ2B-H3K14Ac peptide displacement. Potency, µM (titrated, usually from 114 µM), without a hit: top-dose activity change, negative = inhibition, actives largely listed as inhibitors. AID 504333. Q9UIF8. 360,000 compounds, 4.4% hits; also: % is scaled to controls: 0 for no effect and ±100 for the full control effect; nearly all actives have a fitted effect of over 60% in size
#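 Inhibition is scored as reduced AlphaScreen emission. The BAZ2B/b-H3(5-23)K14Ac complex (50 nM each) in PBS pH 7.4, 0.01% Tween-20 meets compound (up to 110 uM) for 30 min at RT before bead addition.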
# HP1b binding inh = HP1-beta chromodomain-methylated histone interaction inhibition | AlphaScreen HP1-beta / biotin-H3K9me3 peptide binding | P83916 | Potency, µM (series often up to 114 µM), for the others: at the top dose activity change, negative = inhibition, hits mostly inhibitors | 390,000 compounds, 0.56% hits | AID 540317; also: nearly all actives have a fitted effect of over 70% in size
#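 Compound inhibition of the preformed complex between 50 nM HP1-beta and 50 nM biotinylated H3K9me3 peptide was read by AlphaScreen. Buffer was PBS pH 7.4 with 0.01% Tween-20. Incubations ran 30 min at room temperature, with 10 ug/mL donor/acceptor beads.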
# JMJD2A Tudor = JMJD2A Tudor domain (human) inhibition; 390,000 compounds, 4.4% hits; O75164; AID 504339; AlphaScreen JMJD2A-Tudor / H3K4me3 peptide binding; Potency, µM (series often up to 114 µM), without a hit: at the top dose activity change, negative = inhibition, most hits filed as inhibitors; also: % is scaled to controls: 0 for no effect and ±100 for the full control effect; nearly all actives have a fitted effect of over 50% in size
# PLK1 PBD inh = PLK1 (human) polo-box domain binding inhibition; P53350; Plk1 PBD binding of FITC phosphopeptide, fluorescence polarization; Potency, µM, for the others: max response, negative = inhibition, actives largely listed as inhibitors; 360,000 compounds, 2.8% hits; also: series mostly up to about 57 µM; % is scaled to controls: 0 for no effect and ±100 for the full control effect; nearly all actives have a fitted effect of over 65% in size
# Target sequence (P53350 whole entry, looked up, the tested form may be a part): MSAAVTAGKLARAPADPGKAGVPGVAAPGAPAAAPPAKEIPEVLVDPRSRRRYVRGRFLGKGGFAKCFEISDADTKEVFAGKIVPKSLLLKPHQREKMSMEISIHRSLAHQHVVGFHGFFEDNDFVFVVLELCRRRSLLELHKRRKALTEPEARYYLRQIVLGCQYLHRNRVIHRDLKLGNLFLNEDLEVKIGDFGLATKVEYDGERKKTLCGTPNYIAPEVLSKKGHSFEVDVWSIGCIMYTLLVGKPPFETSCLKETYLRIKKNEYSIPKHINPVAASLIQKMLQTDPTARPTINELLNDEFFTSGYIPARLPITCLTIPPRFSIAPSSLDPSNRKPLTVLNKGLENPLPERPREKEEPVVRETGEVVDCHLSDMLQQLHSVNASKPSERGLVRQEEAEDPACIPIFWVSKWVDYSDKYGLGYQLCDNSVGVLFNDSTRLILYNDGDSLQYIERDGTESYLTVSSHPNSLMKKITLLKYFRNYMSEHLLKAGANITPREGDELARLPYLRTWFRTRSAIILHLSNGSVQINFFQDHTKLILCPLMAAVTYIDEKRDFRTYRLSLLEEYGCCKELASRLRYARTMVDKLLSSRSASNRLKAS
# Starred values were filed as active, the others as inactive; ? = inconclusive; / = no result given; ! = repeats disagree; [ ] = remark or other dose. Calls follow the shape of the dose curve; as a rule, active = well fitted curve in the direction sought with a large enough effect; inconclusive = small, poorly fitted or top-dose-only effect, or another doubt; inactive = no such curve, though single readings can be large; an effect the other way counts as inactive or inconclusive. Potency is read from the fitted curve at half-maximal effect.
SMILES,G9a inh,Sfp PPTase inh,BAZ2B block,HP1b binding inh,JMJD2A Tudor,PLK1 PBD inh
Cc1cc(C)cc(NC(=O)C2CCN(C(=O)[C@@H]3Cc4ccccc4CN3)CC2)c1,50µM*,3%,?,30%,22µM*,4.7µM*
CN1/C(=N\O)c2cccc3cccc1c23,32µM*,-24%,4%,-13%,17%,27µM*
CC(C)N1C(=O)/C(=C\c2nc3ccccc3c(=O)[nH]2)c2ccccc21,25µM*,-14%,32µM*,?,?,-18%
COc1ccc2c(c1)Cc1sc(NC(=O)c3ccco3)nc1-2,56µM*,-19%,-44%,16%,-8%,?
COc1ccc(Nc2cc(=O)n(C3CCCCC3)c(=O)[nH]2)c(OC)c1,/,1%,-5%,11%,0%,-5%
Cc1ccc(/C(O)=C2\C(=O)C(=O)N(C)C2c2cccc([N+](=O)[O-])c2)cc1 (stereo unspecified),79µM*,-10%,-21%,26%,-8%,-15%
CN(c1ccc(C(=O)COC(=O)C2CC2)cc1)S(C)(=O)=O,/,/,/,31%,1%,2%
CC[C@H](C)[C@H](NC(=O)[C@H](N)Cc1ccc(O)cc1)C(=O)N[C@@H](CC(N)=O)C(=O)N[C@@H](CC(C)C)C(=O)N[C@H](C(=O)N[C@@H](C(=O)N[C@@H](CCCN=C(N)N)C(=O)N[C@@H](CCC(N)=O)C(=O)N[C@@H](CCCN=C(N)N)C(=O)N[C@H](Cc1ccc(O)cc1)C(N)=O)[C@@H](C)O)[C@@H](C)CC,/,-2%,/,/,/,/
Cc1c(F)cccc1NC(=O)CCCCCC1NC(=O)NC1C (stereo unspecified),0.71µM*,-14%,1µM*,?,0.89µM*,-4%
O=C(NCCSc1ncc(-c2ccc(F)cc2)[nH]1)c1ccco1,50µM*,/,-9%,19%,-8%,-9%
CN(C)CCCN(C(=O)c1nc2ccccc2s1)c1nc2ccc(F)cc2s1,/,/,/,47%,-1%,-4%
Cc1ccc(-c2nnn(CC(=O)N(CC(=O)NCCC(C)C)c3ccc(F)cc3)n2)cc1,8%[59 µM],/,-3%,30%,-6%,/
O=C(Nc1cccc(OC(F)(F)F)c1)C1Cc2c(-c3ccccc3Oc3ccccc3)ccnc2O1 (stereo unspecified),/,/,/,/,/,-1%
Cc1nc2ccccn2c1C(=O)N/N=C/c1ccccc1,8%[2.33 µM],22%,-3%,20%,-3%,-12%
COC(=O)c1ccc2c(=O)n(-c3ccccc3)c(SCN3C(=O)c4ccccc4C3=O)nc2c1,28µM*,-8%,-1%,50%,3%,1%
Cc1ccc(/C=C/C(=O)O)cc1S(=O)(=O)NCc1ccco1,/,40µM*,?,18%,-18%,-5%
CNC(=S)N(Cc1ccc(OC)cc1)Cc1cc2ccc(C)cc2[nH]c1=O,-3%,23%,-16%,?,-14%[11.4 µM],24µM*
CCOC(=O)C1=C(COC(=O)/C=C/c2ccco2)NC(=O)NC1C (stereo unspecified),28%[0.501 µM],/,50µM*,?,28µM*,?
COCCn1c(SCC(=O)c2ccc(CNC(C)=O)o2)nc2ccccc2c1=O,-50%[59 µM],3%,-10%,25%,79µM*,-4%
CC(=O)N1CCN(c2ccc(NCc3ccc(-c4cccc(Cl)c4)o3)cc2)CC1,/,/,/,?,40µM*,/
COC(=O)C1=C(NC(=O)c2ccc(Br)cc2)CCS1,22%,-26%,-13%,37%,-12%,0%
Oc1ccc(-c2cn3ccccc3n2)cc1,?,5%,-17%,48%,-17%,-3%
O=C(CN1CCN(S(=O)(=O)c2ccc3ccccc3c2)CC1)Nc1ccc(N2CCOCC2)cc1,40µM*,14%,-38%,-9%,-44%,-10%
Cc1ccc(C(c2ccccc2)c2c(C)[nH]c3ccccc23)s1 (stereo unspecified),-2%[59 µM],/,50%,101%,6%,/
CCCOc1ccc2c3c(c(=O)oc2c1)CCCC3,38%[59 µM],-11%,2%,21%,-24%[11.4 µM],7.5µM*
O=C(O)c1ccc(-n2c(-c3cc(C4CC4)[nH]n3)n[nH]c2=S)cc1,18µM*,56µM*,-10%,44%,20µM*,-2%
Cc1c(NC(=O)Nc2cc(Cl)ccc2Cl)c(=O)n(-c2ccccc2)n1C,?,16%,-2%,23%,-14%,-14%
COc1ccc2c(c1)-c1c(ssc1=S)C(C)(C)N2,7.9µM*,?,13µM*,16µM*,20µM*,-17%
COc1ccc(NC(=O)C(=O)NCC(c2cccnc2)N2CCc3ccccc3C2)cc1 (stereo unspecified),14µM*,/,10µM*,?,40µM*,/
C=C(CN(C)C)C(=O)c1ccc(C)cc1C,/,/,/,32µM*,79µM*,2.7µM*
